Assay outcomes (PubChem)
The full list was thinned out, with hits kept by preference.
Tgondii IFNg: blocks Toxoplasma gondii growth in the presence of IFN-gamma. Toxoplasma gondii growth in IFN-gamma-treated host cells; stronger effect = lower value. activity change, negative = inhibition, % (test concentration not listed). 69,000 tested, 3.8% active. AID 1259416; in the data active means activity change below about -70%, passing the limit was not always enough;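 further: host cells are HeLa cells infected with Toxoplasma gondii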
* marks the source's active call; other numbers are inactive results.

SMILES | Tgondii IFNg
CO[C@H]1COC[C@@H]1n1cnc(-c2ccccc2)c1-c1ccc2occc2c1 | -77.8*
Cc1csc(CN2C[C@H]3CCCO[C@H]3[C@H](N3CCCC3)C2)n1 | -0.7
CC(=O)N1C2CCN(S(C)(=O)=O)CC2C[C@H]1Cn1cncn1 (some centres undefined) | 11.6
CCN1CCOCC2(CCCN(C(=O)c3ccc(-n4cccc4)cc3)C2)C1 (centres undefined) | 18.3
CCOc1ccnc(N2CCCC(OCc3cccnc3)C2)n1 (centres undefined) | 1.4
OC(c1cc(C(F)(F)F)nc2c(C(F)(F)F)cccc12)C1CCCCN1 (centres undefined) | -80.2*
C=CCO[C@H]1CN(c2ccc(C)nn2)[C@H]2CCCO[C@@H]12 | 0.4
Cc1c(-c2ccccc2)n(-c2ccccc2)c2ccccc12 | -90.2*
Cc1ccn(CCNC(=O)COc2ncnc3ccccc23)n1 | -1.7
COc1ccc(S(=O)(=O)N(C)C[C@@H]2OCCCC[C@@H](C)Oc3ccc(NC(=O)Cc4ccccc4)cc3C(=O)N([C@H](C)CO)C[C@@H]2C)cc1 | 3.3
COC(C)c1ccc(-c2cc(C(=O)N3CCCCC3)ccn2)cc1 (centres undefined) | -40.9
O=C(c1ccco1)N1CCc2ncnc(NC3CC3)c2CC1 | -86.0*
COc1ccc(C(=O)N(c2ccc(Cl)cc2)C2(C(=O)NCc3ccccc3)CCN(C(C)=O)CC2)cc1 | 68.8
COc1cc(C(=O)N2CCC3(CC2)NC(=O)c2ccc(Cl)cc2N3)cc(OC)c1OC | 132.1
C[C@@H]1CN([C@@H](C)CO)C(=O)c2cccc(NC(=O)c3nc4ccccc4s3)c2O[C@@H]1CN(C)C(=O)Nc1ccc2c(c1)OCO2 | -43.1
O=C(Nc1nc(C23CC4CC(CC(C4)C2)C3)cs1)c1ccccc1 | -107.0*
COc1coc(CN2CCCC(CCc3ccccc3C)C2)cc1=O (centres undefined) | -13.9
Cc1ccc2c(c1)N(CC(=O)N(C)Cc1ncc[nH]1)C(=O)CO2 | -3.4
CN(C)C(=O)CO[C@H]1CN(Cc2cccc(C#N)c2)[C@H]2COC[C@@H]12 | -5.1
Cc1cc(Br)ccc1NC(=O)Cn1ncc2c(N3CCC(C)CC3)ncnc21 | -48.1
C=CCO[C@@H]1CN(c2ccc(C)nn2)[C@H]2CCCO[C@@H]12 | -29.7
CCc1ccccc1NC(=O)CN1C(=O)CCc2cc(Br)ccc21 | -42.2
COCC(=O)Nc1cccc(-c2ccc3c(c2)OCO3)c1 | 37.8
CCN(CC)S(=O)(=O)c1ccc2c(c1)N(Cc1nc(-c3ccccc3)oc1C)C(=O)CS2 | -79.5*
Clc1ccc(-c2nc(-c3ccc(Cl)cc3)c(-c3ccccc3)s2)cc1 | -45.2
SMILES | Tgondii IFNg
CNCc1nncn1-c1cccc(C(C)=O)c1 | -1.1
COc1ccc(-c2ccccc2)cc1-n1ccnc1-c1cnc[nH]1 | -81.6*
CCN(C)c1ccnc(N2CCN(Cc3cc(F)ccc3F)CC2)n1 | -28.0
Cn1cc(C(=O)N2CCN(c3nc4ccccc4s3)CC2)c2ccccc2c1=O | -15.3
Cc1cc(C)n(-c2ncc(S(=O)(=O)C(C)(C)C)c(N)n2)n1 | 59.8
COc1ccc(Cl)cc1NC(=O)Cn1ncc2c(N3CCCC3)ncnc21 | -81.0*
COc1ccc(-c2nc3c(s2)CN(C(=O)Nc2ccc(C)cc2Cl)CC3)cc1OC | 29.5
N#Cc1ccc(OCc2c(Cl)sc3ccc(Cl)cc23)cc1 | -6.0
COc1ccc(-c2nc(CNS(=O)(=O)c3ccc(C(C)C)cc3)c(C)o2)cc1 | -74.7*
CCCS(=O)(=O)N1CC[C@@]2(C[C@H](OCCN3CCCC3)CO2)C1 | 3.5
COc1ccc(S(=O)(=O)N(C)C[C@@H]2Oc3ccc(NC(=O)Nc4ccc(C(F)(F)F)cc4)cc3C(=O)N([C@H](C)CO)C[C@@H]2C)cc1 | -37.4
CCCc1nc(C(=O)NCCC2CN(C)CCO2)cs1 (centres undefined) | -17.0
CCOC(=O)C1CCCN(C(=O)c2nc(-c3ccc(Cl)cc3)n3c2CCCCC3)C1 (centres undefined) | 98.9
CC(C)NC(=O)N1CCC(c2nnc3ccc(C(=O)NCCc4ccncc4)cn23)C1 (centres undefined) | -1.5
CSCc1noc(Cn2cnnc2)n1 | -4.3
CCOc1cccc(C2c3[nH]c4ccccc4c3CCN2C(=O)C2CCC2)c1 (centres undefined) | 482.8
CCN(CC)c1ccc(C2=NNC(=O)CC2C)cc1[N+](=O)[O-] (centres undefined) | -98.3*
Cc1nc(N2CCCC2)nc2c1CN(Cc1ccccc1)CC2 | -46.8
N#Cc1c(Cl)cccc1Oc1ccc(-c2ccn[nH]2)cc1 | -2.4
CC(C)n1c2ccccc2c2c1cc(C(=O)NCc1cccs1)n2C(=O)N(C)C | -22.9
O=C(NCCS(=O)(=O)c1ccc(F)cc1)c1cc(-n2cccn2)ccc1Cl | 13.3
Cc1cccc(C)c1NC(=O)C(=O)NCCc1csc(-c2cccc(F)c2)n1 | 25.1
Cc1cccc(NC(=O)C(=O)NCCc2csc(-c3cccc(F)c3)n2)c1 | -87.3*
CC(=O)Nc1ccccc1NC(=O)CN(Cc1ccc2[nH]ccc2c1)C1CC1 | -3.8
Clc1cccc(Cl)c1/C=C/c1ccn[nH]1 | -88.8*
SMILES | Tgondii IFNg
CN(C)CCNC(=O)c1cc(-c2cnc(NCc3ccccc3)nc2)cn1C | -36.5
COc1cc(C(=O)N2CCc3c(nc[nH]c3=O)C2)c2ccccc2n1 | 1.2
O=C(CCc1ccccc1)Nc1ccc(Cl)cn1 | -54.3
Cc1ccc(S(=O)(=O)N2CCC3(CC2)NCCN=C3NCc2ccc3c(c2)OCO3)cc1C | -3.0
CNCC[C@@H](Oc1ccccc1C)c1ccccc1 | 15.8
Cc1cc(F)ccc1NC(=O)Cn1c(=O)cc(C(=O)N2CCc3ccccc3C2)c2ccccc21 | 9.3
COCC1(N(C)C(=O)CCNC(=O)c2ccc(F)cc2)CC1 | -0.2
CCOC(=O)c1cc(-c2ccccc2)sc1NC(=O)c1ccc(Cl)cc1 | 17.0
COc1ccc(-c2cc(N)nc3[nH]ccc23)cc1C | -77.8*
Cc1ccc2c(n1)N(CCN(C)C)CCN(C(=O)N1CCOCC1)C2 | 5.6
O=C(c1n[nH]c2c1CCCC2)N1CCC(c2[nH]ncc2-c2ccccc2)CC1 | -48.9
Cc1sc2ncnc(N3CCC(C(=O)NCC(C(C)C)N(C)C)CC3)c2c1C (centres undefined) | -27.9
Cc1ccc2c(c1)c(CNC(=O)c1ccc3c(c1)OCO3)nn2C | 9.2
Cc1cc(C(=O)NC2(CN3CCOCC3)CCCC2)n[nH]1 | -5.5
Cc1ccc(-c2ccc(=O)[nH]n2)cc1-n1cnnc1 | 8.1
Cc1cccc(-c2nnc(-c3nc(NC4CCS(=O)(=O)C4)c4ccccc4n3)o2)c1 (centres undefined) | -96.3*
O=C(c1nc(-c2ccc(Cl)cc2)n2c1CCCCC2)N1CCC2(CC1)OCCO2 | 117.5
Cn1cc(CN2CCC[C@H]3CN(S(C)(=O)=O)C[C@H]32)cn1 | -17.3
C[C@@H]1CN([C@H](C)CO)C(=O)CCCn2nncc2CO[C@H]1CN(C)C(=O)c1ccc(N2CCN(C)CC2)cc1 | -26.5
Cc1ccc(NC(=O)C(=O)NCCc2csc(-c3cccc(F)c3)n2)c(C)c1 | -9.7
